In PubChem BioAssay (Tox21):
Records with an inconclusive call do not appear. The source made the active and inactive calls. Unless noted, calls follow the shape of the dose curve; as a rule, active = well fitted curve in the direction sought with a large enough effect in the repeat runs; inconclusive = weak or mixed curves; inactive = no such curve, though single readings can be large; an effect the other way counts as inactive or inconclusive.

Legend:
[1] = qHTS assay to identify aromatase inhibitors - cell viability counter screen (AID 743084);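 also: cells stimulated with testosterone during compound exposure; nearly all actives have a fitted effect of over 55% in size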
[2] = target: Aryl hydrocarbon receptor (Homo sapiens) (UniProt P35869); assay: qHTS assay to identify small molecule that activate the aryl hydrocarbon receptor (AhR) signaling pathway (AID 743085);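 also: HG2L7.5c1 human HepG2 liver cells with stably integrated DRE-driven firefly reporter; series mostly up to about 70 µM; nearly all actives have a fitted effect of over 15% in size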
In short: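 Cell line HG2L7.5c1 (human hepatoma, 20× DRE-luc). Plated, 5 h 37C, compound/DMSO added, 24 h 37C. CellTiter-Fluor 30 min 37C → fluorescence; then ONE-Glo 30 min RT → luminescence.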

[3] = qHTS assay to identify small molecule that activate the aryl hydrocarbon receptor (AhR) signaling pathway - cell viability counter screen (AID 743086);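 also: HepG2 liver cells carrying the AhR DRE luciferase reporter; series mostly up to about 70 µM; nearly all actives have a fitted effect of over 45% in size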
In short: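 Cytotoxicity counter screen: CellTiter-Fluor signal (30 min, 37 C) in 4000 HepG2 cells/well carrying the DRE-luciferase reporter, following 24 h compound exposure at 37 C.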

[4] = target: Peroxisome proliferator-activated receptor gamma (Homo sapiens) (UniProt P37231); assay: qHTS assay to identify small molecule agonists of the peroxisome proliferator-activated receptor gamma (PPARg) signaling pathway (AID 743094; active = well fitted activation curve with a large enough effect in the signal ratio in the repeat runs, not every such curve was filed as active; the % refers to the signal ratio)
In short: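 Agonist activity was taken from a beta-lactamase reporter (FRET substrate, 1 h at room temperature) in HEK293H cells carrying a PPARg UAS-bla construct. Compounds in DMSO were incubated 17 h at 37C after a 5 h cell pre-incubation.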

[5] = target: Peroxisome proliferator-activated receptor gamma (Homo sapiens) (UniProt P37231); assay: qHTS assay to identify small molecule antagonists of the peroxisome proliferator-activated receptor gamma (PPARg) signaling pathway (AID 743191; calls by dose curve; also: series mostly up to about 63 µM; nearly all actives have a fitted effect of over 30% in size)
In short: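 Beta-lactamase reporter under UAS control in HEK293H PPARg-bla cells; compound treatment 17 h at 37C. Read-out: fluorescence intensity after 1 h room-temperature incubation with LiveBLAzer B/G FRET substrate.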

[6] = qHTS assay to identify small molecule antagonists of the peroxisome proliferator-activated receptor gamma (PPARg) signaling pathway - cell viability counter screen (AID 743194); also: nearly all actives have a fitted effect of over 55% in size
In short: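 Viability was measured as CellTiter-Glo luminescence in GeneBLAzer PPARg UAS-bla HEK293H cells. These cells had been exposed 17 h at 37 C to compounds together with rosiglitazone at 50 nM final, with the beta-lactamase readout taken in the same wells.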

[7] = qHTS assay for small molecule agonists of the antioxidant response element (ARE) signaling pathway (AID 743202; active = well fitted activation curve with a large enough effect in the signal ratio in the repeat runs, not every such curve was filed as active; the % refers to the signal ratio)
In short: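 Beta-lactamase reporter activity, read as fluorescence intensity, reflects ARE/Nrf2 pathway induction in HepG2 cells after 16 h compound exposure at 37 C; substrate loading was 2 h at room temperature.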

[8] = qHTS assay for small molecule agonists of the antioxidant response element (ARE) signaling pathway - cell viability counter screen (AID 743203; calls by dose curve; also: nearly all actives have a fitted effect of over 55% in size)
In short: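 Viability counter screen: CellTiter-Glo luminescence, read after 30 min at room temperature, in ARE-bla HepG2 wells. Compound exposure lasted 16 h at 37C/5% CO2, following a 5 h pre-incubation of the cells after plating.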

[9] = qHTS assay for small molecule activators of the heat shock response signaling pathway - cell viability counter screen (AID 743209); also: nearly all actives have a fitted effect of over 50% in size
In short: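 Cytotoxicity counter screen run in the same wells as the heat-shock bla reporter assay: HeLa HSE-bla cells, 5 h compound exposure at 37 C, viability read by CellTiter-Glo luminescence.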

[10] = qHTS assay for small molecule activators of the heat shock response signaling pathway (AID 743210; active = well fitted activation curve with a large enough effect in the signal ratio in the repeat runs, with a control signal flat, not every such curve was filed as active; the % refers to the signal ratio;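 also: HeLa cells with beta-lactamase reporter driven by heat shock elements; series mostly up to about 63 µM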)
In short: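 Fluorescence from a cleaved B/G FRET substrate (2.5 h, room temp) reports HSE-driven beta-lactamase in HeLa cells treated 5 h at 37 C with DMSO-dissolved compounds.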

[11] = qHTS assay to identify small molecule agonists of the peroxisome proliferator-activated receptor delta (PPARd) signaling pathway - cell viability counter screen (AID 743211); also: nearly all actives have a fitted effect of over 55% in size
In short: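 HEK293H PPARd-bla, 3000 cells/well; 5 h preincubation 37C/5% CO2; cpd in DMSO, 17 h 37C; B/G FRET substrate 2 h RT; CellTiter-Glo 30 min RT, luminescence.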

[12] = target: Peroxisome proliferator-activated receptor delta (Homo sapiens) (UniProt Q03181); assay: qHTS assay to identify small molecule agonists of the peroxisome proliferator-activated receptor delta (PPARd) signaling pathway (AID 743212; calls by dose curve;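 also: HEK293H cells with PPARd UAS beta-lactamase reporter GeneBLAzer system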)
In short: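 Steps: seed PPARd-bla HEK293H cells; incubate 5 h, 37 C, 5% CO2; add compounds in DMSO; incubate, 37 C; add LiveBLAzer B/G FRET substrate; hold 2 h at room temperature; measure fluorescence.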

[13] = qHTS assay to identify small molecule antagonists of the peroxisome proliferator-activated receptor delta (PPARd) signaling pathway - cell viability counter screen (AID 743213); also: nearly all actives have a fitted effect of over 50% in size
In short: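 CellTiter-Glo was added to PPARd-bla HEK293H wells following 17 h compound treatment in the presence of 300 nM L165041. Luminescence was recorded after 30 min at room temperature.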

[14] = qHTS assay to identify small molecule antagonists of the farnesoid-X-receptor (FXR) signaling pathway - cell viability counter screen (AID 743221; active = well fitted cell-killing curve with a large enough effect in the repeat runs, not every such curve was filed as active; also: nearly all actives have a fitted effect of over 50% in size)
In short: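 Luminescence from CellTiter-Glo measures cytotoxicity in GeneBLAzer FXR-UAS-bla HEK 293T cells. Cells were exposed to compounds with 50 uM chenodeoxycholic acid (final) for 16 h at 37 C, in wells also used for the reporter readout.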

[15] = target: Bile acid receptor (Homo sapiens) (UniProt Q96RI1); assay: qHTS assay to identify small molecule antagonists of the farnesoid-X-receptor (FXR) signaling pathway (AID 743217; active = well fitted inhibition curve with a large enough effect in the signal ratio in the repeat runs, not every such curve was filed as active; the % refers to the signal ratio)
In short: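 Antagonist mode: chenodeoxycholic acid at 50 uM final stimulates a UAS-driven beta-lactamase reporter in HEK 293T FXR-bla cells during 16 h, 37C compound exposure. Read-out is FRET substrate fluorescence after 2 h at room temperature.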

[16] = qHTS assay to identify small molecule agonists of the farnesoid-X-receptor (FXR) signaling pathway - cell viability counter screen (AID 743218); also: nearly all actives have a fitted effect of over 45% in size
In short: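 Viability counter screen in the same wells: CellTiter-Glo luminescence, 30 min room-temperature incubation, measured after the beta-lactamase read. Cells were GeneBLAzer FXR-UAS-bla HEK 293T, compound-treated 16 h at 37C.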

[17] = target: Bile acid receptor (Homo sapiens) (UniProt Q96RI1); assay: qHTS assay to identify small molecule agonists of the farnesoid-X-receptor (FXR) signaling pathway (AID 743220; active = well fitted activation curve with a large enough effect in the signal ratio in the repeat runs, not every such curve was filed as active; the % refers to the signal ratio)
In short: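 FXR-UAS-bla HEK 293T cells carrying a UAS-driven beta-lactamase reporter were plated for 5 h at 37C/5% CO2, then exposed to DMSO-dissolved Tox21 10K compounds for 16 h at 37C. A LiveBLAzer B/G FRET substrate was loaded for 2 h at room temperature before fluorescence reading.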

[18] = target: Vitamin D3 receptor (Homo sapiens) (UniProt P11473); assay: qHTS assay to identify small molecule agonists of the vitamin D receptor (VDR) signaling pathway (AID 743222; calls by dose curve)
In short: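 Agonist mode, beta-lactamase reporter: fluorescence from LiveBLAzer B/G FRET substrate (2 h, room temperature) read after 16 h compound treatment at 37 C of VDR-bla cells, which were pre-incubated 4 h after seeding.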

[19] = target: Peroxisome proliferator-activated receptor delta (Homo sapiens) (UniProt Q03181); assay: qHTS assay to identify small molecule antagonists of the peroxisome proliferator-activated receptor delta (PPARd) signaling pathway (AID 743215; active = well fitted inhibition curve with a large enough effect in the signal ratio in the repeat runs, not every such curve was filed as active; the % refers to the signal ratio;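 also: cells stimulated with agonist L165041 at 300 nM final during compound exposure; series mostly up to about 62 µM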)
In short: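 Agonist L165041 (300 nM final) added with compound to PPARd-bla HEK293H UAS-bla reporter cells; 17 h incubation at 37 C. Read-out: LiveBLAzer FRET substrate, 2 h at room temperature, fluorescence intensity.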

[20] = target: Vitamin D3 receptor (Homo sapiens) (UniProt P11473); assay: qHTS assay to identify small molecule antagonists of the vitamin D receptor (VDR) signaling pathway (AID 743223; active = well fitted inhibition curve with a large enough effect in the signal ratio in the repeat runs, not every such curve was filed as active; the % refers to the signal ratio)
In short: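 Antagonist mode uses 1alpha,25-dihydroxyvitamin D3 at 3 nM final as stimulus. VDR-bla cells receive compounds in DMSO, incubate 16 h at 37C, then a beta-lactamase FRET substrate for 2 h at room temperature before fluorescence measurement.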
% is scaled to controls: 0 for no effect and ±100 for the full control effect.

Chain of Peroxisome proliferator-activated receptor delta (Homo sapiens) (Q03181 whole entry, looked up): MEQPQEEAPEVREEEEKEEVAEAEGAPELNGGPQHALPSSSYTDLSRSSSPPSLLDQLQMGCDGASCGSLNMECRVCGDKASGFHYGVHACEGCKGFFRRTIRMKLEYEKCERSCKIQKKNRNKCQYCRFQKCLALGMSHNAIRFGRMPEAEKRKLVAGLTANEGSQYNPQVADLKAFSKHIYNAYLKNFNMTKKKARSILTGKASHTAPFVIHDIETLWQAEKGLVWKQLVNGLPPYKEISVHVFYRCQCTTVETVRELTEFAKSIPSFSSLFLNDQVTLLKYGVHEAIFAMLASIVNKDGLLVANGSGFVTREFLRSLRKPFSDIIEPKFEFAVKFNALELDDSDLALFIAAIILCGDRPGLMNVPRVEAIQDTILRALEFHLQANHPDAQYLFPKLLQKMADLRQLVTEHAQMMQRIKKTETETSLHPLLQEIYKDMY
Chain of Bile acid receptor (Homo sapiens) (Q96RI1 whole entry, looked up): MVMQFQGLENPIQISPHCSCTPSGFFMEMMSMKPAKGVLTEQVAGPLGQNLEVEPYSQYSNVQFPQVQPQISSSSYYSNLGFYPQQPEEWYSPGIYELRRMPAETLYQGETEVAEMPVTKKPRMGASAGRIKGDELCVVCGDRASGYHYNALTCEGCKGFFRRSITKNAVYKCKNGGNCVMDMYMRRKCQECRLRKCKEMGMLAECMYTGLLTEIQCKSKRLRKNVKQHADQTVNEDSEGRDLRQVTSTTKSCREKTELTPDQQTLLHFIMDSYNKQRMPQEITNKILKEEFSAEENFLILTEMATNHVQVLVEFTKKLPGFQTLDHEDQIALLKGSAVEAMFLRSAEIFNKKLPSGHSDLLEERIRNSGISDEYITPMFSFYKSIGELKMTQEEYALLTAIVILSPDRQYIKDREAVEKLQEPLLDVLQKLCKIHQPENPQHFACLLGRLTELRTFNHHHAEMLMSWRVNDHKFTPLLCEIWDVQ
Chain of Vitamin D3 receptor (Homo sapiens) (P11473 whole entry, looked up): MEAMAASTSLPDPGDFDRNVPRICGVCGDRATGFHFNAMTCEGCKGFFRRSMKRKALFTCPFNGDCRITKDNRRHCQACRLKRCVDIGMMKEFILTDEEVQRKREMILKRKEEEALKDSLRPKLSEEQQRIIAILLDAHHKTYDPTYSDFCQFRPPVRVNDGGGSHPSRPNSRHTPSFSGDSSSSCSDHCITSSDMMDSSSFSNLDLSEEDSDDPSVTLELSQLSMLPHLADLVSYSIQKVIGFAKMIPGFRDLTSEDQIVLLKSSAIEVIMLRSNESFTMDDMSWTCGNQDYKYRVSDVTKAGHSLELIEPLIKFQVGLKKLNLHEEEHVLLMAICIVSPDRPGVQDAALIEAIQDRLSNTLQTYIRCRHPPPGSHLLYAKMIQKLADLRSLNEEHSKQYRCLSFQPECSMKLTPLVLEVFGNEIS
Chain of Aryl hydrocarbon receptor (Homo sapiens) (P35869 whole entry, looked up): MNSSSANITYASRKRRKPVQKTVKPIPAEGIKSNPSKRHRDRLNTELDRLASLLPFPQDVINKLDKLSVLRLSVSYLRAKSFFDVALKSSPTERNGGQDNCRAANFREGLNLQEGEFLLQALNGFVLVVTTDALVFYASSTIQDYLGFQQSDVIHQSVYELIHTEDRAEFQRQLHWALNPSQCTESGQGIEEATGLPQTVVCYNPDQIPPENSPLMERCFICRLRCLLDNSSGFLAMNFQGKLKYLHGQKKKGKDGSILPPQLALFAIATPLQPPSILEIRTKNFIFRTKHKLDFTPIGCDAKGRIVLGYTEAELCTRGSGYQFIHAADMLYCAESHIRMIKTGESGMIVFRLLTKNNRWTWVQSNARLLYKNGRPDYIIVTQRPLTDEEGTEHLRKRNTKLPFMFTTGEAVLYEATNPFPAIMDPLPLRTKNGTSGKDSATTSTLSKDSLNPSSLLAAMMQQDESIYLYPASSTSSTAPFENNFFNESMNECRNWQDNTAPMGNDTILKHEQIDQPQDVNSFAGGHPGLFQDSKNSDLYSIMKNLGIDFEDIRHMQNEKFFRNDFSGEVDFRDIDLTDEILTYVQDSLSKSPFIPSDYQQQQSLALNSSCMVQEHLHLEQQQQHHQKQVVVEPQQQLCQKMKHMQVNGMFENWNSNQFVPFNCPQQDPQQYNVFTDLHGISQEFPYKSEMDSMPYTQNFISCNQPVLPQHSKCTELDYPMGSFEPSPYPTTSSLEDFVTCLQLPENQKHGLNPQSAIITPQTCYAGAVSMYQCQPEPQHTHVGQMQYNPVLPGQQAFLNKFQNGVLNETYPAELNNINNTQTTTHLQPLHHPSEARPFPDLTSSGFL
Chain of Peroxisome proliferator-activated receptor gamma (Homo sapiens) (P37231 whole entry, looked up): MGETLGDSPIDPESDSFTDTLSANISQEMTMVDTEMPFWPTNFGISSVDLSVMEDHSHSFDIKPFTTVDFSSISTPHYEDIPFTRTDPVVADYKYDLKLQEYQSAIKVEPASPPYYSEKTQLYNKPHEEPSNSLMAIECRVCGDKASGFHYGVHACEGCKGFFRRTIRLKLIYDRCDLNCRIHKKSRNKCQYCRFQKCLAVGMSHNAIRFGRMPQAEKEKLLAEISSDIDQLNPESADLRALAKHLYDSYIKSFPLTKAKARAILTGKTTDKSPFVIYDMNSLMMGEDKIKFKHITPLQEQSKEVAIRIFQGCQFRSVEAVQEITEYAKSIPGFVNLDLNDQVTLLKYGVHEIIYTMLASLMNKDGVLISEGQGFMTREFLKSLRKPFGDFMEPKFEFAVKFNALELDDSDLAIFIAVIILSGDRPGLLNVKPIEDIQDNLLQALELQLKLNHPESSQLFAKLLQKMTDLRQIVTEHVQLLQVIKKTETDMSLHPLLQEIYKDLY

Cc1cccn2c(=O)c(-c3nnn[nH]3)cnc12
inactive: Potency [1] | Potency [2] | Potency [3] | outcome [4] | Potency [5] | outcome [6] | Potency [7] | Potency [8] | outcome [9] | outcome [10] | Potency [11] | outcome [12] | Potency [13] | Potency [14]

CC(=O)Nc1ccc(S(N)(=O)=O)cc1
inactive: Potency [1] | Potency [2] | Potency [3] | outcome [4] | Potency [5] | outcome [6] | Potency [7] | Potency [8] | outcome [10] | outcome [12] | outcome [15] | Potency [16] | outcome [17] | Potency [14] | outcome [18]

CCC(C)S (centres undefined)
inactive: activity change, negative = cytotoxicity [1] -1.89% [at 3.79 µM] | activation [2] 2.05% [at 3.79 µM] | viability change, negative = cytotoxic [3] -4.09% [at 3.79 µM] | activation [4] 4.65% [at 3.17 µM] | ratio activity, negative = inhibition [5] 25.6% [at 2.7 µM] | activity change, negative = cytotoxicity [6] -9.73% [at 2.7 µM] | activation [7] 1.05% [at 3.74 µM] | viability change, negative = cytotoxic [8] 9.9% [at 3.74 µM] | activity change, negative = cytotoxicity [9] -3.21% [at 2.7 µM] | activity change, negative = cytotoxicity [11] 2.23% [at 2.7 µM] | activation [12] -4.14% [at 2.7 µM] | viability change, negative = cytotoxic [13] 4.88% [at 2.83 µM] | ratio activity, negative = inhibition [19] 5.9% [at 2.83 µM] | activity change, negative = inhibition [15] 3.24% [at 2.69 µM] | activation [17] -0.872% [at 2.7 µM] | activity change, negative = cytotoxicity [14] 5.23% [at 2.69 µM] | activation [18] 12.2% [at 2.71 µM] | activity change, negative = inhibition [20] 0.31% [at 3.11 µM]

CCOc1ccc(C(=O)OCCN(CC)CC)cc1
inactive: Potency [1] | Potency [2] | Potency [3] | outcome [4] | Potency [5] | outcome [6] | Potency [7] | Potency [8] | outcome [10] | Potency [13] | outcome [15] | outcome [17] | Potency [14] | outcome [18] | outcome [20]

CC(C)(C)NCCNC(C)(C)C
inactive: Potency [1] | Potency [2] | Potency [3] | outcome [4] | Potency [5] | outcome [6] | Potency [8] | outcome [9] | outcome [10] | Potency [11] | Potency [13] | Potency [19] | outcome [15] | Potency [16] | Potency [14] | outcome [18]

CC(=O)N(CC(O)CO)c1c(I)c(C(=O)NCCO)c(I)c(C(=O)NCC(O)CO)c1I (centres undefined)
inactive: Potency [1] | Potency [2] | Potency [3] | outcome [4] | Potency [5] | outcome [6] | Potency [8] | outcome [9] | outcome [10] | Potency [11] | outcome [12] | Potency [19] | outcome [15] | Potency [16] | Potency [14] | outcome [18] | outcome [20]

COC(=O)CC(C)=O
inactive: Potency [1] | Potency [2] | Potency [3] | outcome [4] | Potency [5] | outcome [6] | Potency [7] | Potency [8] | outcome [9] | outcome [10] | outcome [12] | Potency [13] | Potency [14]

COC(=O)NN
inactive: Potency [1] | Potency [2] | Potency [3] | outcome [4] | Potency [5] | outcome [6] | Potency [7] | Potency [8] | outcome [9] | outcome [10] | outcome [12] | outcome [15] | outcome [17] | Potency [14] | outcome [18] | outcome [20]
